Shown are actives, neighbours in structure and some others; about 10% of the full set was active somewhere.
PNC inhibitor – blocks assembly of the perinucleolar compartment; 3.1% of 140,000 active; PC3M PTB-GFP, PNC prevalence imaging, 16 h; hits give low values; activity change (PNC), negative = inhibition, % at 10 µM;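 active = readout at or below -70, meaning at least 70% loss of cells showing the perinucleolar compartment, a nuclear body marking cancer cells; inconclusive = readout between -30 and a set limit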;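 note: plate controls were DMSO wells for no effect and camptothecin positive control wells for full effect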
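Compounds are pinned in duplicate onto adhered PC3M cells stably expressing GFP-tagged PTB and incubated 16 h at 37 C. Cells are then fixed, nuclei stained with Hoechst, and PNC-positive cells counted.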
ALDH1A1 block – blocks purified human ALDH1A1 activity; P00352; Purified ALDH1A1, NADH fluorescence, propionaldehyde substrate; Potency, µM (top dose mostly 75.3 µM), for the others: top-dose activity, negative = inhibition, hits mostly inhibitors; 7.3% of 220,000 active; active = well fitted inhibition curve with a large enough effect, not every such curve was filed as active; inconclusive = small, poorly fitted or top-dose-only effect, or another doubt; inactive = no such curve, though single readings can be large or run the other way;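 note: potency is the fitted concentration of half-maximal effect; plate controls were no enzyme wells and a reference inhibitor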
12-hLO inh – 12-hLO (ALOX12) enzyme inhibition | P18054 | purified 12-hLO, xylenol orange hydroperoxide absorbance | Potency, µM (highest dose often 57.1 µM), inactives show top-dose activity change, negative = inhibition, most hits filed as inhibitors | 0.12% of 150,000 active | AID 1452; note: potency is the fitted concentration of half-maximal effect; nearly all actives have a fitted effect of over 55% in size
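Purified human 12hLO (150 nM), preincubated 15 min with compound, then 40 uM arachidonic acid for 30 min, room temperature, Hepes pH 7.0 with 0.01% Triton X-100. Hydroperoxide detected by ferrous iron/xylenol orange; 573/405 nm absorbance ratio gives reaction progress.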
aGal spleen mod – alpha-galactosidase A (human) modulation; P06280; AID 2107; 0.008% of 240,000 active; Potency, µM (highest dose often 80 µM), inactives show top-dose activity change, negative = inhibition, actives largely listed as inhibitors; human spleen homogenate, 4MU-alpha-Gal fluorescence, 40 min;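 note: potency is the fitted concentration of half-maximal effect; 0% = enzyme with vehicle and -100% = no enzyme basal signal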
Target sequence (P06280 32-429 limits assumed): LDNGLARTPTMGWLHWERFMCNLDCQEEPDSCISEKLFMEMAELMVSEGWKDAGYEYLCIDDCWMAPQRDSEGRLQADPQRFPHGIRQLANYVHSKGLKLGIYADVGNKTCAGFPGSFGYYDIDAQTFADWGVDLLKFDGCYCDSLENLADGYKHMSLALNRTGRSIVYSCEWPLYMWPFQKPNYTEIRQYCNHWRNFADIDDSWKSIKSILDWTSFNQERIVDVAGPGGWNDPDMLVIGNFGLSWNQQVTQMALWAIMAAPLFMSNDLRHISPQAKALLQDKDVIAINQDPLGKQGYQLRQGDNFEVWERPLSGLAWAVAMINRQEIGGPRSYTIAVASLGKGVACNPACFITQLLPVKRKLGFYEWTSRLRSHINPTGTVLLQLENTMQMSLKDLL
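Inhibition or activation of alpha-galactosidase in human spleen homogenate is scored by 4-MU fluorescence after 40 min at 37C, pH 5.0, with 1 mM substrate. AC50s come from concentration-response fitted to the Hill equation.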
GLA inh pH 4.5 – alpha-galactosidase A (human) inhibition, pH 4.5. P06280. purified enzyme, 4-MU-alpha-Gal fluorescence, pH 4.5. activity change, negative = inhibition, % at 105 µM. 230,000 tested, under 10 active. AID 1467;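 note: 0% = full activity with enzyme and -100% = basal without enzyme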
HPGD block – inhibitors of human 15-hydroxyprostaglandin dehydrogenase (HPGD) | P15428 | Potency, µM, inactives show top-dose activity change, negative = inhibition, usual class: inhibitors | 4.3% of 150,000 active | purified HPGD, NADH fluorescence kinetic, PGE2 substrate; active = well fitted inhibition curve with a large enough effect, not every such curve was filed as active; inconclusive = small, poorly fitted or top-dose-only effect, or another doubt; inactive = no such curve, though single readings can be large or run the other way; note: potency is the fitted concentration of half-maximal effect
Target sequence (P15428 whole entry, looked up): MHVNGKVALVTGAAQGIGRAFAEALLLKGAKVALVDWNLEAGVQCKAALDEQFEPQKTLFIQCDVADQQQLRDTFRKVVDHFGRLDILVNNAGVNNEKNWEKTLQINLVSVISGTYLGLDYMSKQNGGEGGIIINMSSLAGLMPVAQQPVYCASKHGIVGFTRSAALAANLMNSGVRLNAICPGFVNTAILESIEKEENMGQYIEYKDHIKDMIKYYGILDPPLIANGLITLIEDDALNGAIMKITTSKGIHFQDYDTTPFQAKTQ
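NADH formation kinetics: reaction with 30 uM PGE2 and 1 mM NAD+ (final), 20 nM enzyme, Tris-HCl pH 8 with Tween 20, after 15 min compound preincubation at room temperature. Fluorescence change, last versus first of five reads.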
* hit, by the source's call. Unless noted, calls come from the whole dose curve; as a rule, active = well fitted curve in the direction sought with a large enough effect; inconclusive = small, poorly fitted or top-dose-only effect, or another doubt; inactive = no such curve, though single readings can be large; an effect the other way counts as inactive or inconclusive. Unless noted, % is set by controls: 0 for no effect and ±100 for the full control effect.

How did COc1ccc(Oc2ncc3nc(C)c(=O)n(-c4ccc(OC)cc4)c3n2)cc1 do in these assays?
ALDH1A1 block: inconclusive; 12-hLO inh: -1%; aGal spleen mod: 8%; HPGD block: -22%

What do the screens show for `Cc1ccc(N(Cc2cc3ccc(C)cc3[nH]c2=O)C(=O)c2ccco2)c(C)c1`?
aGal spleen mod: 4%; GLA inh pH 4.5: -3

Results for Cc1cc(C)nc(NS(=O)(=O)c2ccc(NC(=O)C3(c4ccccc4)CCCC3)cc2)n1 ?
PNC inhibitor: -115*; ALDH1A1 block: 21%; 12-hLO inh: -1%; aGal spleen mod: -6%; GLA inh pH 4.5: 4

Results for O=S1(=O)C=C(Oc2ccc3ccccc3c2)c2ccccc21 ?
PNC inhibitor: 31; ALDH1A1 block: 10µM*; 12-hLO inh: -9%; aGal spleen mod: 2%; GLA inh pH 4.5: 1; HPGD block: -25%

How did O=C(NC1CCCCCC1)C(=S)NCCc1ccccc1 do in these assays?
ALDH1A1 block: 11µM*; aGal spleen mod: 8%; GLA inh pH 4.5: -5

How did O=C(COc1ccc(Cl)cc1Cl)Nn1c(=S)[nH]c2ncccc2c1=O do in these assays?
PNC inhibitor: inconclusive; ALDH1A1 block: -12%; 12-hLO inh: 5%; aGal spleen mod: -2%; GLA inh pH 4.5: 2; HPGD block: 28µM*

How did O=C(c1cc(-c2ccc(Cl)cc2)on1)N1CCOCC1 do in these assays?
PNC inhibitor: inconclusive; ALDH1A1 block: 15%; 12-hLO inh: -6%; aGal spleen mod: 1%; GLA inh pH 4.5: -4; HPGD block: -15%

What do the screens show for `O=c1cc(CN2CCN(c3ccc(O)cc3)CC2)nc2scc(-c3ccccc3)n12`?
ALDH1A1 block: 14µM*; aGal spleen mod: 0%; GLA inh pH 4.5: 2

How did CCN(CC)S(=O)(=O)c1ccc(NC(=S)NC(=O)CC(C)C)cc1 do in these assays?
PNC inhibitor: -83*; ALDH1A1 block: -13%; 12-hLO inh: -6%; aGal spleen mod: 0%; GLA inh pH 4.5: 7; HPGD block: -15%

What do the screens show for `Cc1c(Cl)ccc2c(C(=O)NCCN3CCCCC3)cc(-c3ccccn3)nc12`?
ALDH1A1 block: 2%; aGal spleen mod: 5%; GLA inh pH 4.5: 2

How did CCOC(=O)N1CCC(N2Cc3cccc(C(=O)NCc4ccc5c(c4)OCO5)c3C2=O)CC1 do in these assays?
ALDH1A1 block: 1%; aGal spleen mod: -7%; GLA inh pH 4.5: -1

Results for CN(c1cccc(NS(=O)(=O)c2cccs2)c1)S(C)(=O)=O ?
PNC inhibitor: 14; ALDH1A1 block: 20µM*; 12-hLO inh: 2%; aGal spleen mod: 10%; GLA inh pH 4.5: 8; HPGD block: -8%

How did Nc1cc(N)nc(SCCOc2ccccc2F)n1 do in these assays?
PNC inhibitor: inconclusive; ALDH1A1 block: 2%; 12-hLO inh: -2%; aGal spleen mod: 7%; GLA inh pH 4.5: 5; HPGD block: -21%

What do the screens show for `CCOC(=O)c1[nH]c2c(c1C)C(=O)CC(c1ccc(OC)c(OC)c1)C2` (stereo not drawn)?
PNC inhibitor: -20; ALDH1A1 block: 11%; 12-hLO inh: 0%; aGal spleen mod: -8%; GLA inh pH 4.5: 4; HPGD block: -1%

What do the screens show for `Cc1ccc(COn2c(-c3ccc(Cl)cc3Cl)nc3ncccc32)cc1`?
PNC inhibitor: 4; ALDH1A1 block: 18µM*; 12-hLO inh: -5%; aGal spleen mod: 0%; GLA inh pH 4.5: 1; HPGD block: 7%

Results for Nc1nc(SCC(=O)c2ccc([N+](=O)[O-])cc2)n[nH]1 ?
ALDH1A1 block: 3%; aGal spleen mod: 7%; GLA inh pH 4.5: 0

How did O=C(O)CC12CSc3[nH]c(=O)sc3C1c1ccccc1OC2=O (stereo not drawn) do in these assays?
PNC inhibitor: -84*; ALDH1A1 block: inconclusive; 12-hLO inh: 1%; aGal spleen mod: -4%; GLA inh pH 4.5: -1; HPGD block: inconclusive

What do the screens show for `CCOC(=O)C1(CCc2ccccc2)CCN(C(=O)C(C)n2cncn2)CC1` (stereo not drawn)?
ALDH1A1 block: inconclusive; aGal spleen mod: -4%; GLA inh pH 4.5: 2

How did Cn1cccc1C(=O)N1CCC2(CC1)CCN(c1ccc(-c3ccccc3)cc1)CC2 do in these assays?
ALDH1A1 block: 10%; 12-hLO inh: -3%; aGal spleen mod: 3%; HPGD block: 3%

What do the screens show for `CC(=O)C1C(c2cn(-c3ccccc3)nc2-c2cccs2)NC(=O)NC1(O)C(F)(F)F` (stereo not drawn)?
PNC inhibitor: 1; ALDH1A1 block: 22µM*; 12-hLO inh: -9%; aGal spleen mod: 9%; GLA inh pH 4.5: 2; HPGD block: -14%

Results for COc1cc(N2CCCC2)c(OC)cc1C=O ?
ALDH1A1 block: inconclusive; aGal spleen mod: 1%; GLA inh pH 4.5: -4

How did C/C=C1\CC2C=CC1C2 (stereo not drawn) do in these assays?
ALDH1A1 block: -13%; 12-hLO inh: -3%; aGal spleen mod: -3%; HPGD block: -9%

What do the screens show for `CCOC(=O)N1CCN(C(=O)CSc2nnc(C3COc4ccccc4O3)o2)CC1` (stereo not drawn)?
PNC inhibitor: 16; ALDH1A1 block: 32µM*; 12-hLO inh: -2%; aGal spleen mod: 2%; GLA inh pH 4.5: -8; HPGD block: -16%

Results for CN(C)CCCNC(=O)c1ccc(-c2ccccc2)cc1 ?
PNC inhibitor: 22; ALDH1A1 block: 6%; 12-hLO inh: 5%; aGal spleen mod: -17%; GLA inh pH 4.5: -5; HPGD block: -16%

Results for Cc1cc(C)n(-c2nc3c(c(=O)[nH]c(=O)n3C)n2CC(O)COc2ccc(Cl)cc2Cl)n1 (stereo not drawn) ?
PNC inhibitor: 61; ALDH1A1 block: 3%; 12-hLO inh: 6%; aGal spleen mod: 3%; GLA inh pH 4.5: 0; HPGD block: 3.5µM*

How did O=C(Cc1ccccc1)NCCc1cccc(Cl)c1 do in these assays?
PNC inhibitor: -26; ALDH1A1 block: inconclusive; 12-hLO inh: 5%; aGal spleen mod: -6%; GLA inh pH 4.5: -20; HPGD block: 10µM*

What do the screens show for `COc1ccc(CCN=C(N)NS(=O)(=O)c2ccc(F)cc2)cc1`?
ALDH1A1 block: 2%; aGal spleen mod: 8%; GLA inh pH 4.5: -4

What do the screens show for `Cc1cc(Cl)ccc1NNC(=O)c1cccs1`?
ALDH1A1 block: -5%; aGal spleen mod: -1%; GLA inh pH 4.5: 0

How did O=C(CSc1nnc(-c2ccncc2)o1)c1cccc([N+](=O)[O-])c1 do in these assays?
ALDH1A1 block: 14µM*; aGal spleen mod: 5%; GLA inh pH 4.5: 8

How did CC1CCN(C(=O)c2cc3ccccc3c(=O)o2)CC1 do in these assays?
PNC inhibitor: -8; ALDH1A1 block: 1%; 12-hLO inh: -3%; aGal spleen mod: -3%; GLA inh pH 4.5: 1; HPGD block: 25µM*

Results for COc1cccc(C2C3=C(CCCC3=O)Nc3[nH]n(-c4ccccc4)c(=O)c32)c1 (stereo not drawn) ?
ALDH1A1 block: 6%; aGal spleen mod: -6%; GLA inh pH 4.5: -10
